# Key:
# Assay in all cases: SPOT peptide array binding signal intensity (averaged, normalized) (arbitrary units (background-subtracted, floor 0; scale differs between SH3 domains)); higher = stronger binding of the SH3 domain to the peptide
# AgAbp1 = biological target: AgAbp1
# In short: (§1)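 Peptides were synthetic 15-mers on cellulose membranes, with every cysteine replaced by serine. They were incubated overnight at 4°C with GST-SH3 domains from four yeast species at 10 μg/ml in TBS-based blocking buffer. Binding signal, the replicate-averaged normalized and background-subtracted spot intensity, is in arbitrary units that differ between domains.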
# AgBbc1 = biological target: AgBbc1
# In short: as §1
# AgBem1-D1 = biological target: AgBem1-D1
# In short: as §1
# AgBzz1-D1 = biological target: AgBzz1-D1
# In short: as §1
# AgBzz1-D2 = biological target: AgBzz1-D2
# In short: as §1
# AgCyk3 = biological target: AgCyk3
# In short: as §1
# AgFus1 = biological target: AgFus1
# In short: as §1
# AgHof1 = biological target: AgHof1
# In short: as §1
# AgHse1 = biological target: AgHse1
# In short: as §1
# AgLsb1 = biological target: AgLsb1
# In short: as §1
# AgLsb4 = biological target: AgLsb4
# In short: as §1
# AgMyo5 = biological target: AgMyo5
# In short: as §1
# AgNbp2 = biological target: AgNbp2
# In short: as §1
# AgRvs167 = biological target: AgRvs167
# In short: as §1
# AgSho1 = biological target: AgSho1
# In short: as §1
# AgSla1-D1-D2 = biological target: AgSla1-D1-D2
# In short: as §1
# AgSla1-D3 = biological target: AgSla1-D3
# In short: as §1
# CaAbp1-D1 = biological target: CaAbp1-D1
# In short: as §1
# CaAbp1-D2 = biological target: CaAbp1-D2
# In short: as §1
# CaBbc1 = biological target: CaBbc1
# In short: as §1
# CaBem1-D1 = biological target: CaBem1-D1
# In short: as §1
# CaBzz1-D1 = biological target: CaBzz1-D1
# In short: as §1
# CaBzz1-D2 = biological target: CaBzz1-D2
# In short: as §1
# CaCyk3 = biological target: CaCyk3
# In short: as §1
# CaFus1 = biological target: CaFus1
# In short: as §1
# CaHof1 = biological target: CaHof1
# In short: as §1
# CaHse1 = biological target: CaHse1
# In short: as §1
# CaLsb1 = biological target: CaLsb1
# In short: as §1
# CaLsb4 = biological target: CaLsb4
# In short: as §1
# CaMyo5 = biological target: CaMyo5
# In short: as §1
# CaNbp2 = biological target: CaNbp2
# In short: as §1
# CaRvs167 = biological target: CaRvs167
# In short: as §1
# CaRvs167-3 = biological target: CaRvs167-3
# In short: as §1
# CaSho1 = biological target: CaSho1
# In short: as §1
# CaSla1-D1-D2 = biological target: CaSla1-D1-D2
# In short: as §1
# CaSla1-D3 = biological target: CaSla1-D3
# In short: as §1
# ScAbp1 = biological target: ScAbp1
# In short: as §1
# ScBbc1 = biological target: ScBbc1
# In short: as §1
# ScBem1-D1 = biological target: ScBem1-D1
# In short: as §1
# ScBzz1-D1 = biological target: ScBzz1-D1
# In short: as §1
# ScBzz1-D2 = biological target: ScBzz1-D2
# In short: as §1
# ScCyk3 = biological target: ScCyk3
# In short: as §1
# ScFus1 = biological target: ScFus1
# In short: as §1
# ScHof1 = biological target: ScHof1
# In short: as §1
# ScHse1 = biological target: ScHse1
# In short: as §1
# ScLsb1 = biological target: ScLsb1
# In short: as §1
# ScLsb2 = biological target: ScLsb2
# In short: as §1
# ScLsb3 = biological target: ScLsb3
# In short: as §1
# ScLsb4 = biological target: ScLsb4
# In short: as §1
# ScMyo3 = biological target: ScMyo3
# In short: as §1
# ScMyo5 = biological target: ScMyo5
# In short: as §1
# ScNbp2 = biological target: ScNbp2
# In short: as §1
# ScPex13 = biological target: ScPex13
# In short: as §1
# ScRvs167 = biological target: ScRvs167
# In short: as §1
# ScSho1 = biological target: ScSho1
# In short: as §1
# ScSla1-D1-D2 = biological target: ScSla1-D1-D2
# In short: as §1
# ScSla1-D3 = biological target: ScSla1-D3
# In short: as §1
# SpAbp1-D1 = biological target: SpAbp1-D1
# In short: as §1
# SpBbc1 = biological target: SpBbc1
# In short: as §1
# SpBzz1-D1 = biological target: SpBzz1-D1
# In short: as §1
# SpBzz1-D2 = biological target: SpBzz1-D2
# In short: as §1
# SpCyk3 = biological target: SpCyk3
# In short: as §1
# SpHof1 = biological target: SpHof1
# In short: as §1
# SpHof1-2 = biological target: SpHof1-2
# In short: as §1
# SpHof1-3 = biological target: SpHof1-3
# In short: as §1
# SpHse1 = biological target: SpHse1
# In short: as §1
# SpLsb1 = biological target: SpLsb1
# In short: as §1
# SpLsb4 = biological target: SpLsb4
# In short: as §1
# SpMyo1 = biological target: SpMyo1
# In short: as §1
# SpNbp2 = biological target: SpNbp2
# In short: as §1
# SpPex13 = biological target: SpPex13
# In short: as §1
# SpRvs167 = biological target: SpRvs167
# In short: as §1
# SpSla1-D1-D2 = biological target: SpSla1-D1-D2
# In short: as §1
# SpSla1-D3 = biological target: SpSla1-D3
# In short: as §1
binder,measurement,setting,value
AAHKTKPSIPPKKVE,SPOT peptide array binding signal intensity,AgAbp1,1520
same,SPOT peptide array binding signal intensity,AgBbc1,≤ 0
same,SPOT peptide array binding signal intensity,AgBem1-D1,≤ 0
same,SPOT peptide array binding signal intensity,AgBzz1-D1,57.5
same,SPOT peptide array binding signal intensity,AgBzz1-D2,5.5
same,SPOT peptide array binding signal intensity,AgCyk3,≤ 0
same,SPOT peptide array binding signal intensity,AgFus1,≤ 0
same,SPOT peptide array binding signal intensity,AgHof1,20
same,SPOT peptide array binding signal intensity,AgHse1,≤ 0
same,SPOT peptide array binding signal intensity,AgLsb1,≤ 0
same,SPOT peptide array binding signal intensity,AgLsb4,≤ 0
same,SPOT peptide array binding signal intensity,AgMyo5,3.75
same,SPOT peptide array binding signal intensity,AgNbp2,≤ 0
same,SPOT peptide array binding signal intensity,AgRvs167,1
same,SPOT peptide array binding signal intensity,AgSho1,8
same,SPOT peptide array binding signal intensity,AgSla1-D1-D2,≤ 0
same,SPOT peptide array binding signal intensity,AgSla1-D3,3.25
same,SPOT peptide array binding signal intensity,CaAbp1-D1,2440
same,SPOT peptide array binding signal intensity,CaAbp1-D2,6290
same,SPOT peptide array binding signal intensity,CaBbc1,42
same,SPOT peptide array binding signal intensity,CaBem1-D1,≤ 0
same,SPOT peptide array binding signal intensity,CaBzz1-D1,257
same,SPOT peptide array binding signal intensity,CaBzz1-D2,243
same,SPOT peptide array binding signal intensity,CaCyk3,≤ 0
same,SPOT peptide array binding signal intensity,CaFus1,≤ 0
same,SPOT peptide array binding signal intensity,CaHof1,1.5
same,SPOT peptide array binding signal intensity,CaHse1,13.2
same,SPOT peptide array binding signal intensity,CaLsb1,≤ 0
same,SPOT peptide array binding signal intensity,CaLsb4,≤ 0
same,SPOT peptide array binding signal intensity,CaMyo5,1
same,SPOT peptide array binding signal intensity,CaNbp2,≤ 0
same,SPOT peptide array binding signal intensity,CaRvs167,1.67
same,SPOT peptide array binding signal intensity,CaRvs167-3,≤ 0
same,SPOT peptide array binding signal intensity,CaSho1,≤ 0
same,SPOT peptide array binding signal intensity,CaSla1-D1-D2,282
same,SPOT peptide array binding signal intensity,CaSla1-D3,3.25
same,SPOT peptide array binding signal intensity,ScAbp1,907
same,SPOT peptide array binding signal intensity,ScBbc1,≤ 0
same,SPOT peptide array binding signal intensity,ScBem1-D1,≤ 0
same,SPOT peptide array binding signal intensity,ScBzz1-D1,3.5
same,SPOT peptide array binding signal intensity,ScBzz1-D2,1.5
same,SPOT peptide array binding signal intensity,ScCyk3,≤ 0
same,SPOT peptide array binding signal intensity,ScFus1,≤ 0
same,SPOT peptide array binding signal intensity,ScHof1,0.5
same,SPOT peptide array binding signal intensity,ScHse1,≤ 0
same,SPOT peptide array binding signal intensity,ScLsb1,0.25
same,SPOT peptide array binding signal intensity,ScLsb2,0.5
same,SPOT peptide array binding signal intensity,ScLsb3,144
same,SPOT peptide array binding signal intensity,ScLsb4,13.5
same,SPOT peptide array binding signal intensity,ScMyo3,8.5
same,SPOT peptide array binding signal intensity,ScMyo5,2
same,SPOT peptide array binding signal intensity,ScNbp2,≤ 0
same,SPOT peptide array binding signal intensity,ScPex13,7
same,SPOT peptide array binding signal intensity,ScRvs167,3.17
same,SPOT peptide array binding signal intensity,ScSho1,6
same,SPOT peptide array binding signal intensity,ScSla1-D1-D2,≤ 0
same,SPOT peptide array binding signal intensity,ScSla1-D3,2.5
same,SPOT peptide array binding signal intensity,SpAbp1-D1,282
same,SPOT peptide array binding signal intensity,SpBbc1,≤ 0
same,SPOT peptide array binding signal intensity,SpBzz1-D1,311
same,SPOT peptide array binding signal intensity,SpBzz1-D2,≤ 0
same,SPOT peptide array binding signal intensity,SpCyk3,≤ 0
same,SPOT peptide array binding signal intensity,SpHof1,0.25
same,SPOT peptide array binding signal intensity,SpHof1-2,6
same,SPOT peptide array binding signal intensity,SpHof1-3,3
same,SPOT peptide array binding signal intensity,SpHse1,32.8
same,SPOT peptide array binding signal intensity,SpLsb1,11.5
same,SPOT peptide array binding signal intensity,SpLsb4,4
same,SPOT peptide array binding signal intensity,SpMyo1,≤ 0
same,SPOT peptide array binding signal intensity,SpNbp2,12.5
same,SPOT peptide array binding signal intensity,SpPex13,1
same,SPOT peptide array binding signal intensity,SpRvs167,9.5
same,SPOT peptide array binding signal intensity,SpSla1-D1-D2,4
same,SPOT peptide array binding signal intensity,SpSla1-D3,2.5
KTRLRPAFIQQLWSS,SPOT peptide array binding signal intensity,SpBzz1-D2,1
same,SPOT peptide array binding signal intensity,SpCyk3,5
same,SPOT peptide array binding signal intensity,SpHof1,117
same,SPOT peptide array binding signal intensity,SpHof1-2,13.2
same,SPOT peptide array binding signal intensity,SpHof1-3,571
same,SPOT peptide array binding signal intensity,SpHse1,696
same,SPOT peptide array binding signal intensity,SpLsb1,≤ 0
same,SPOT peptide array binding signal intensity,SpLsb4,7
same,SPOT peptide array binding signal intensity,SpMyo1,3
same,SPOT peptide array binding signal intensity,SpNbp2,58.5
same,SPOT peptide array binding signal intensity,SpPex13,17
same,SPOT peptide array binding signal intensity,SpRvs167,6.67
same,SPOT peptide array binding signal intensity,SpSla1-D1-D2,≤ 0
same,SPOT peptide array binding signal intensity,SpSla1-D3,8

# Source: the supplement of paper PMC4466140
